ELG1 genotox: qHTS screen for small molecules that induce genotoxicity in human embryonic kidney (HEK293T) cells expressing luciferase-tagged ELG1; HEK293T ELG1-luciferase reporter, luminescence, 16 h; Potency, µM (highest dose often 46 µM), for the others: at the top dose activity change, positive = activation, usual class: activators; actives 1.3% (n = 330,000); AID 504466, 2011; also: % of control where 0% means no effect; nearly all actives have a fitted effect of over 60% in size
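HEK293T cells expressing luciferase-tagged ELG1 were exposed to compound or DMSO vehicle for 16 hr at 37 °C and 5% CO2. Luciferase activity was then measured with ONE-Glo after 30 min at room temperature.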
Rab9 promoter act: qHTS Assay for Rab9 Promoter Activators | Huh7 Rab9 promoter-luciferase reporter, luminescence, 24 h | Potency, µM (doses to about 9.22 µM), for inactives: top-dose activation, negative = inhibition, actives largely listed as activators | actives 2.8% (n = 320,000) | AID 485297, 2010; also: % of control where 0% means no effect; nearly all actives have a fitted effect of over 60% in size
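Cell-based reporter: Huh7 stable for Rab9 promoter-driven luciferase, plated in reduced-serum medium with 10% FBS at 1500 cells/well, compound-treated 24 h at 37 °C, luminescence read after 10 min reagent.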
NPC1 prom act: qHTS Assay for NPC1 Promoter Activators | Huh7 NPC1 promoter luciferase reporter, 24 h | Potency, µM (titrated, usually from 9.22 µM), for inactives: top-dose activation, hits mostly activators | actives 2.4% (n = 320,000) | AID 485313, 2010; also: % of control where 0% means no effect; nearly all actives have a fitted effect of over 60% in size
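Huh7 reporter cells (NPC1 promoter driving luciferase) are dosed with compound for 24 h at 37 °C, 5% CO2; luciferase detection reagent is then added and luminescence measured after 10 min at ambient temperature.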
SMN2 splice up: qHTS Assay for Enhancers of SMN2 Splice Variant Expression. HEK293 SMN2-luciferase splicing reporter, luminescence, 30-36 h. Potency, µM (doses to about 46.1 µM), for the others: at the highest dose activity change, positive = activation, hits mostly activators. actives 2.8% (n = 210,000); also: % of control where 0% means no effect; nearly all actives have a fitted effect of over 55% in size
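HEK293 cells carry an SMN2 minigene-luciferase reporter in which exon 7 inclusion puts luciferase in frame. Cells were seeded at 2000 cells/well, attached for 10-12 hours, then exposed to compounds for 30-36 hours at 37C before ONE-Glo luminescence.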
FLuc counter: qHTS profiling assay for firefly luciferase inhibitor/activator using purifed enzyme and Km concentrations of substrates (counterscreen for miR-21 project). Luciferin 4-monooxygenase (Photinus pyralis), P08659. actives 6.9% (n = 360,000). Potency, µM (doses to about 57.5 µM), for the others: top-dose activity change, negative = inhibition, usual class: inhibitors. AID 588342, 2011. purified FLuc, Km substrates, luminescence inhibition;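 also: plate controls were vehicle for no effect and reference inhibitor for full effect; nearly all actives have a fitted effect of over 55% in size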
Target sequence (P08659 whole entry, looked up): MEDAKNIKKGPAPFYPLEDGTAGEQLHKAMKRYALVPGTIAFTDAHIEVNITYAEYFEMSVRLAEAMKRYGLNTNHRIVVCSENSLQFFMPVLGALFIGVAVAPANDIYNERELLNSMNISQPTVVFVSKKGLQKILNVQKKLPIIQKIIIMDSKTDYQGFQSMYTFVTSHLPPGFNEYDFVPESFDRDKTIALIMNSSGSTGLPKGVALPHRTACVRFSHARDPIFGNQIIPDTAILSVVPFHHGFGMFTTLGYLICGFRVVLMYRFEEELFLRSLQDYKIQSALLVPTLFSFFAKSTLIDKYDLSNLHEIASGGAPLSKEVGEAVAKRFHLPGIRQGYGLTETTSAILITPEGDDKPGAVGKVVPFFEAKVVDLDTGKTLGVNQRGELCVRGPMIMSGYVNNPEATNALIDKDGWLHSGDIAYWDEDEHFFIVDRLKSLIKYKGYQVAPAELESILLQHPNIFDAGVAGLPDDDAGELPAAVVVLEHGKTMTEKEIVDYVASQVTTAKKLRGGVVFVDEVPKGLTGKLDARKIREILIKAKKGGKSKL
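Biochemical qHTS of compounds, final roughly 60 µM downward over six points, against 10 nM purified firefly luciferase using Km concentrations of substrates (10 uM D-luciferin, 10 uM ATP) in Tris acetate pH 7.5 buffer; luminescence output.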
ELG1 repair inh: qHTS screen for small molecules that inhibit ELG1-dependent DNA repair in human embryonic kidney (HEK293T) cells expressing luciferase-tagged ELG1. Potency, µM (highest dose often 46.1 µM), without a hit: top-dose activity change, negative = inhibition, most hits filed as inhibitors. actives 2.3% (n = 330,000). HEK293T ELG1-luciferase reporter, luminescence, 16 h; DNA damage induced by 5-fluorouridine; also: % is scaled to controls: 0 for no effect and ±100 for the full control effect; nearly all actives have a fitted effect of over 55% in size
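Overnight (16 hr) co-exposure of 2,000 cells/well to 5-fluorouridine and compound at 37 °C preceded detection. Luciferase was quantified via ONE-Glo luminescence; loss of signal denotes inhibition.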
Starred values were filed as active, the others as inactive; ? = inconclusive; / = no result shown; [ ] = another dose, or the depositor's remark. An excerpt weighted towards active compounds, which were near 9.2% of everything screened. Calls follow the shape of the dose curve; as a rule, active = well fitted curve in the direction sought with a large enough effect; inconclusive = small, poorly fitted or top-dose-only effect, or another doubt; inactive = no such curve, though single readings can be large; an effect the other way counts as inactive or inconclusive. Potency is read from the fitted curve at half-maximal effect.

SMILES	ELG1 genotox	Rab9 promoter act	NPC1 prom act	SMN2 splice up	FLuc counter	ELG1 repair inh
Cc1cc(S(=O)(=O)NCC(c2ccc(F)cc2)N2CCN(C)CC2)ccc1F (stereo not given)	-2.6%	0.9%	-0.7%	/	-2.5%	-21.7%
CN(C)C/C=C/C(O)(c1ccccc1)c1ccccc1	-2.0%	-4.9%	-0.8%	/	-0.2%	?
O=C(NN1C(=O)/C(=C/C=C/c2ccco2)SC1=S)c1ccncc1	-0.1%	2.7%	-3.3%	/	21.3µM*	0.0%
COc1cccc(/C=N/n2c(-c3ccco3)nc3ccccc3c2=O)c1	1.5%	0.562µM*	0.398µM*	0.794µM*	13.5µM*	18.4µM*
O=C(NCCc1ccccc1)c1ccc(-c2ccccc2C(F)(F)F)o1	1.3%	-0.7%	-2.6%	8.5%	?	24.5%
O=C(Nc1ccccc1C(=O)N/N=C/c1ccccc1)c1ccco1	-3.2%	27.7%	?	/	2.69µM*	?
Fc1ccc(Cn2c(-c3cccc(Br)c3)nc3ccccc32)cc1	/	/	/	/	-18.6%	/
CCCCNC(=S)N/N=C/c1sccc1C	3.0%	0.0%	10.3%	25.3%	-13.5%	1.4%
CCCc1nc(SCC(=O)N2CCC(Cc3ccccc3)CC2)c2c(=O)n(C)c(=O)n(C)c2n1	-54.6%	-1.6%	0.8%	-29.3%	6.1%	?
COn1c(-c2ccc(Cl)cc2)nc2ncccc21	?	?	?	/	21.3µM*	?
CC(=O)c1ccc(NC(=O)c2ccc(CNc3c(N4CCOCC4)c(=O)c3=O)cc2)cc1	-2.0%	1.2%	-1.9%	/	12µM*	2.2%
COc1cccc(OCc2cc(/C=N/NC(=O)c3ccn[nH]3)ccc2OC)c1	8.1%	13.3%	20.0%	18.6%	15.1µM*	6.7%
CCN(CC)C(=O)c1ccc(NS(=O)(=O)c2ccc3[nH]c(=O)[nH]c3c2)cc1	-12.2%	-2.4%	0.4%	/	-12.5%	18.3µM*
c1ccc2c(c1)CCN(C1=Nc3cccc4cccc1c34)C2	5.9%	2.82µM*	21.5%	15.8µM*	6.75µM*	?
CCOC(=O)c1cc(C(=O)OCC)c(=O)[nH]c1N1CCCC1	7.6%	-28.1%	1.5%	8.3%	-5.7%	2.7%
Oc1ccc(-c2nc3ccccc3s2)cc1	3.66µM*	2.82µM*	2.82µM*	/	1.9µM*	?
Cc1ccc(C2=Nc3ccc(Br)cc3C(c3ccncc3)=NN2)cc1	2.6%	27.3%	-3.2%	-98.5%	26.9µM*	?
COc1ccc(CN2CCN(C(=O)Cn3ncn4cccc4c3=O)CC2)c(OC)c1OC	0.3%	-3.7%	0.9%	/	-1.1%	?
Fc1ccc(Nc2nc(-c3cccnc3)cs2)cc1	?	?	8.0%	12.6µM*	3.01µM*	?
COc1ccccc1-c1cc(C(=O)NCc2ccco2)no1	8.7%	0.3%	13.6%	0.5%	15.1µM*	?
CC1CCN(c2nc(Cl)nc(Nc3ccc([N+](=O)[O-])cc3)n2)CC1	12.3%	-3.2%	0.8%	3.2%	-19.7%	?
CCc1ccc(NC(=O)c2ccccc2NC(=O)C2CCCO2)cc1 (stereo not given)	11.6µM*	3.55µM*	3.55µM*	12.6µM*	16.9µM*	?
O=C(O)c1ccc(N2C(=O)CC(N3CCN(c4ccc(Cl)cc4)CC3)C2=O)cc1 (stereo not given)	-3.7%	0.1%	0.2%	/	0.9%	?
CC1CCCN(C(=O)COc2ccc(NC(=O)c3cccs3)cc2)C1 (stereo not given)	-2.9%	13.1%	12.9%	-19.8%	9.53µM*	18.2%
COc1cccc2cc(C(=O)Nc3ccc(CC(=O)O)cc3)c(=O)oc12	/	/	/	-16.6%	1.51µM*	/
SMILES	ELG1 genotox	Rab9 promoter act	NPC1 prom act	SMN2 splice up	FLuc counter	ELG1 repair inh
O=C(c1ccc(F)cc1)N1CCC(c2ccccc2)C1 (stereo not given)	?	?	4.47µM*	/	?	?
CS(=O)(=O)N1N=C(c2ccccc2)CC1c1ccc2c(c1)OCO2 (stereo not given)	?	2.82µM*	3.55µM*	?	21.3µM*	?
CCc1nc2ccc(C(=O)O)cc2nc1CC	?	?	?	-26.6%	23.9µM*	?
Cc1ccc2nc(NC(=O)CCNS(=O)(=O)c3ccc(Br)s3)sc2c1	-3.7%	4.0%	1.2%	-11.0%	19µM*	-17.5%
Cc1cc(C)c(C(CC(=O)c2cccs2)C(C#N)C#N)c(C)c1 (stereo not given)	18.4µM*	3.55µM*	?	?	12µM*	?
CC(=O)Nc1cccc(/C(C)=N/NC(=O)c2ccc(NS(=O)(=O)c3cccs3)cc2)c1	-4.1%	2.3%	-2.3%	/	?	1.2%
COc1ccc(-c2nsc(SCC(=O)Nc3ccc4c(c3)OCO4)n2)cc1	16.5%	23.2%	16.9%	9.0%	-6.2%	?
COc1ccc(C)cc1NC(=O)c1ccc(NS(=O)(=O)c2cccs2)cc1	3.5%	-1.2%	-0.2%	/	1.7%	-2.8%
O=C(Nc1ccccc1)OCCN1CCN(Cc2ccccc2)CCC1=O	3.8%	-8.3%	-0.2%	-28.0%	-0.8%	-3.4%
CC(=O)Nc1ccc(/C=C(\C#N)C(=O)NC2CCCCC2)cc1	3.9%	-5.8%	-4.7%	1.8%	0.3%	?
COc1ccc(N2CCN(C(C)C(=O)Nc3nnc(C)s3)CC2)cc1 (stereo not given)	3.4%	-5.0%	-4.0%	/	3.4%	12.6%
Cc1ccc(C(=O)N2CCc3ccccc32)o1	?	1.58µM*	2.24µM*	7.94µM*	9.53µM*	?
CCN1CCN(Cc2ccc(NC(=O)Nc3ccccc3Cl)cc2)CC1	18.4µM*	3.55µM*	3.98µM*	?	6.75µM*	?
O=C(Cn1cc(C(=O)C2CCCCC2)c2ccccc21)Nc1ccccc1Cl	/	/	/	-12.0%	-2.1%	/
COc1ccc(NC(=O)Cc2coc3ccc4ccccc4c23)cc1S(=O)(=O)N1CCOCC1	0.4%	-5.4%	-4.3%	-17.3%	13.5µM*	?
COc1ccc(NC(=O)c2ccccc2NC(=O)c2cccs2)cc1	?	22.3%	15.7%	/	15.1µM*	?
CC[C@]12c3[nH]c4cc(CCC(=O)N(C)C)ccc4c3CCN1C(=O)[C@@H](CC(=O)NCCc1ccccn1)C[C@@H]2C(=O)N1CCN(C(=O)C2CC2)CC1	10.4%	/	/	/	/	15.3%
O=C(Nc1ccc(F)cc1)/C(Cl)=C/c1ccccc1	?	2.51µM*	3.98µM*	14.1µM*	1.2µM*	?
Cc1ccc(C(=O)Nc2nc(=O)n(C(=O)c3ccccc3C)s2)cc1	16.9%	?	14.6%	19.7%	15.1µM*	9.5%
C=CCn1c(N)c(C(=O)Nc2cccc(C)c2)c2nc3ccccc3nc21	-2.2%	0.2%	0.2%	11.8%	-8.8%	-1.2%
